Screens deposited in PubChem BioAssay by several laboratories.
A selection: hits, their analogues and other compounds. The true share with any hit is near 3.4%.
ADAM10 inh: inhibitors of human ADAM10. O14672. recombinant ADAM10, EDANS/DABCYL FRET peptide cleavage, 3 h. inhibition, % at 7 µM. 0.62% of 370,000 active;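 active = inhibition above a per-campaign cutoff equal to the mean of compounds falling between control-based bounds plus 3 SD, cut at about 20% in these data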
KLK7 zymogen act: activates the human kallikrein-7 zymogen; P49862; purified proKLK7, EDANS-DABCYL substrate fluorescence; 100% is mature enzyme control, 0% vehicle; activation, % at 7 µM; 0.9% of 370,000 active;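 active = activation above the mean of all tested compounds plus 3 SD, computed per campaign excluding outliers beyond control limits, cut at about 13% in these data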
Target sequence (P49862 whole entry, looked up): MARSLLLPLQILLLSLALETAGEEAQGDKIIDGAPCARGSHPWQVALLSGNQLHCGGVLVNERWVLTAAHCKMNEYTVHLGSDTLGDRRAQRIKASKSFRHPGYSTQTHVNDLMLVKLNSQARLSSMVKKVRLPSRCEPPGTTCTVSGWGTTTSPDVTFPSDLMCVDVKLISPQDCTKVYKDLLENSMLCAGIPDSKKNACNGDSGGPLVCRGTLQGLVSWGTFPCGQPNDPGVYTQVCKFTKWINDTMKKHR
HGIII-sPLA2 inh: Inhibits HGIII-sPLA2 liposome hydrolysis, primary screen; 0.56% of 370,000 active; AID 743126; inhibition, % at 12.2 µM; QFRET BODIPY PC-A2 liposome hydrolysis, fluorescence; Q9NZ20;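 active = inhibition above mean plus 3 SD of compounds lying within the high and low control bounds, cut at about 19% in these data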
CendR NRP1 mod: modulators of CendR peptide binding to human neuropilin-1; 0.85% of 360,000 active; inhibition, % at 25 µM; O14786; FAM-RPARPAR peptide binding to NRP-1, fluorescence polarization; AID 602438;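 active = inhibition or corrected inhibition above about 18%, plus a signal ratio from 0.5 to 1.5, limit read from the data, passing the limit was not always enough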
ADAM17 inh: inhibitors of human ADAM17; P78536; recombinant ADAM17, EDANS/DABCYL FRET peptide cleavage; inhibition, % at 6.95 µM; 0.83% of 370,000 active; AID 720648;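 active = inhibition above the mean of compounds lying between control limits plus 3 SD, set per campaign, cut at about 8.5% in these data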
ADAM10 confirm: confirmation of inhibitors of human ADAM10. AID 743208. ADAM10 QFRET peptide cleavage, EDANS fluorescence. 1% of 2,100 active. shares compounds with ADAM10 inh. inhibition, % at 6.95 µM;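 active = inhibition above about 20% chosen separately for each screening run, limit read from the data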
ADAM17 ctr: counter-screen for ADAM10 exosite inhibitors: inhibitors of human ADAM17; 0.5% of 2,100 active; shares compounds with ADAM10 inh; ADAM17 QFRET peptide cleavage, EDANS fluorescence; AID 743214; inhibition, % at 6.95 µM;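 active = mean triplicate inhibition above the solvent-only control wells' mean plus 3 SD, cut at about 12% in these data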
A number is an active result; - = inactive; . = no result shown.

SMILES	ADAM10 inh	KLK7 zymogen act	HGIII-sPLA2 inh	CendR NRP1 mod	ADAM17 inh	ADAM10 confirm	ADAM17 ctr
COc1ccc(C(=O)N/N=C/c2ccc(OC)c(COc3ccccc3)c2)cc1	71	-	-	-	-	-	-
CN(CCc1ccccc1)C(=O)c1cc(COc2cccc(C(F)(F)F)c2)on1	21	-	-	-	-	-	-
CCC(=O)OCC(=O)[C@@]1(OC(=O)CC)[C@@H](C)C[C@H]2[C@@H]3CCC4=CC(=O)C=C[C@]4(C)[C@@]3(Cl)[C@@H](O)C[C@@]21C	21.0	-	-	-	-	-	-
CCO[C@H]1OC(C(=O)Nc2ccccc2)=C[C@@H](c2ccc(Br)cc2)[C@@H]1CCCO	24	-	-	-	-	-	-
CCCN1CCN(C(=O)Cn2nc(C)n3c(cc4c(OC)cccc43)c2=O)CC1	-	-	-	-	-	.	.
CN(C)c1cccc(/C=C2\CC3(OC(=O)c4ccc(Cl)cc4)CCCN2C3)c1 (stereo not given)	-	-	-	.	-	.	.
C[C@H]1[C@@H](OC(=O)NCc2cccc(Cl)c2)CC[C@@]23CCCN2C(=O)CCC[C@@H]13	-	.	-	.	-	.	.
Cc1ccc(C(=O)NCCSC2CCCCC2)cc1S(=O)(=O)Nc1ccccc1	23.7	-	-	-	-	-	-
O=C(Cn1nc(C(F)F)cc1C(F)F)NNC(=S)Nc1ccc([N+](=O)[O-])cc1	21.5	-	-	-	-	-	-
CC(C)(C)NC(=O)NC(=O)COc1ccc(Br)cc1Br	20.2	-	-	-	-	-	-
O=C(CC1SC(=Nc2ccccc2)N(Cc2ccccn2)C1=O)Nc1ccc(Br)cc1 (stereo not given)	22.3	-	-	-	-	-	-
COc1ccc(OC(F)(F)F)cc1CC1(C)C(=O)Nc2ccc(-c3ccsc3)cc21 (stereo not given)	25.9	-	-	-	-	-	-
CC(O)(c1cccc(F)c1)c1nc(-c2csc3ccccc23)cs1 (stereo not given)	23	-	-	-	-	-	-
Cc1ccc(OCCNC(=O)c2cccc(S(=O)(=O)NCc3ccccc3)c2)cc1	21	-	-	-	-	-	-
C/C(CC(=O)Nc1cc(Cl)ccc1Cl)=N\NC(=O)COc1cccc(C)c1	20.0	-	-	-	-	-	-
CCC(C(=O)Nc1ccccc1N1CCCC1)c1cccc(C)c1 (stereo not given)	-	-	-	.	-	.	.
CCC(=O)N1CCC(C(=O)NC2CCCc3ccccc32)CC1 (stereo not given)	-	-	-	.	-	.	.
COc1ccc(-n2c(=S)[nH]c3cc(C(=O)NCc4ccc(F)cc4)ccc3c2=O)c(OC)c1	23.2	-	-	-	-	-	-
Cc1ccc(Cn2cc(CN3[C@H](c4ccccc4)COc4cc(Br)ccc4S3(=O)=O)nn2)cc1	21	-	-	.	-	-	-
CC(=O)c1ccc(NC(=O)COC(=O)C2CCN(S(=O)(=O)c3cccs3)CC2)cc1	84.7	-	-	-	-	-	-
CCC(=O)Nc1ccc(OC)cc1OC	-	-	-	-	-	.	.
Cc1ccc2nc(C3CCN(S(=O)(=O)c4ccc5ccccc5c4)CC3)[nH]c2c1	26	-	-	-	-	-	-
COC(=O)c1cccc(NC(=S)NCc2ccco2)c1	-	-	-	-	-	.	.
Cc1ccc(S(=O)(=O)N(CCC(=O)Nc2ccc(OC(F)(F)F)cc2)c2ccccc2)cc1	21	-	-	40	-	-	-
Nc1cc(OC(=O)c2ccco2)nn1S(=O)(=O)c1ccc(F)cc1	60	-	-	-	-	-	-
SMILES	ADAM10 inh	KLK7 zymogen act	HGIII-sPLA2 inh	CendR NRP1 mod	ADAM17 inh	ADAM10 confirm	ADAM17 ctr
Cc1cccc(-n2c(SCC(=O)NCc3ccc4c(c3)OCO4)nc3ccccc3c2=O)c1	-	-	-	-	-	.	.
O=C(Nc1cccc(Cl)c1)OCCOC(=O)Nc1cccc(Cl)c1	20.6	-	-	-	-	-	-
S=c1[nH]nc(-c2cccc(Cl)c2)n1Cc1ccccc1	-	-	-	-	-	.	.
COCCCNC(=O)C[C@H]1C[C@@]2(C(=O)OC)C(=C[C@H](C(C)(C)C)O[C@@H]2C)N(CCC2=CCCCC2)C1=O	-	-	-	.	-	.	.
Fc1ccc2c(c1)c1n[nH]c(=S)nc1n2CCc1ccccc1	-	-	-	-	-	.	.
COc1ccc(S[C@]2(C(=O)N3CCOCC3)CC(=O)N(S(=O)(=O)c3ccc(F)cc3)[C@@H]2c2ccc(OC)cc2)cc1	-	-	-	.	-	.	.
O=C(O)CC/C(=C\c1ccc(N2CCCC2)c([N+](=O)[O-])c1)c1nc2ccccc2s1	-	-	-	-	-	.	.
CNC(=S)N/N=C/c1cn(CCOc2ccc(OC)cc2)c2ccccc12	20	-	-	-	-	-	-
COCCNC(=O)C1(C)Cc2c(-c3cccc(C(F)(F)F)c3)ccnc2O1 (stereo not given)	-	-	-	-	-	.	.
CCOC(=O)C1C(=O)C=C(C)C(C(=O)OCC)C1c1cccc([N+](=O)[O-])c1 (stereo not given)	20.0	-	-	-	-	-	-
CN(CCO)C1CN(Cc2cn(Cc3ccccc3C(F)(F)F)nn2)S(=O)(=O)C1 (stereo not given)	-	-	-	.	-	.	.
C[C@H](NC(=O)c1nc[nH]c1C(=O)N[C@@H](Cc1ccccc1)C(=O)OCc1ccccc1)c1ccccc1	-	-	-	-	-	.	.
Cc1ccccc1CC(=O)N1CCC(n2nnc3ncccc32)CC1	-	-	-	.	-	.	.
O=C(C(=O)N1CCN(S(=O)(=O)c2ccc(OC(F)(F)F)cc2)CC1)c1cccc(C(F)(F)F)c1	-	-	-	.	-	.	.
CC(C)Cn1c(-c2cccs2)nc2ccccc21	-	-	-	-	-	.	.
CC(C)c1ccc(C(=O)NCCCNC(=O)c2cnccn2)cc1	51	-	-	-	-	-	-
CC(C)(C)NC(=O)C[C@H]1C[C@H](C(=O)N2CCOCC2)[C@@]2(CCC3CCCC3)c3[nH]c4cc(-c5ccco5)ccc4c3CCN2C1=O	.	.	.	-	.	.	.
CC1C(=O)C(C)C(c2ccc(Br)cc2)NC1c1ccc(Br)cc1 (stereo not given)	-	-	-	-	-	.	.
CCOc1cc(C(=O)NCC(C)(C)CNC(=O)c2cc(OCC)c(OCC)c(OCC)c2)cc(OCC)c1OCC	21	-	-	-	-	-	-
C=CCN=C1NC(c2cccc(C(F)(F)F)c2)C(C(=O)OC)=C(C)N1Cc1ccccc1C(F)(F)F (stereo not given)	-	-	-	.	-	.	.
CSc1nnc(CSCc2ccc(Cl)cc2Cl)n1-c1ccccc1	23.2	-	-	-	-	-	-
